Hit rate of the full screen: of about 360,000 compounds, about 7,300 (2%) were called active. What follows is part of a selection rich in actives, with near analogues and random picks from the rest. Values without a mark were called inactive. Cut-off read from the data, not from the text of the source: active = inhibition above about 50%; inactive = the rest.
Test: inhibitors of TWEAK-Fn14 signaling, primary screen, luciferase reporter cells, uHTS (AID 1159606)
Details: TWEAK-stimulated Fn14 reporter cells, luciferase luminescence, 8 h; at 10 µM; stronger effect = higher value

| SMILES | inhibition |
| --- | --- |
| Cn1c2c(c(=O)n(C)c1=O)C(c1cccc([N+](=O)[O-])c1)Nc1ccccc1O2 (stereo not drawn) | -3.73% |
| Cc1ccc(S(=O)(=O)CCC(=O)Nc2nnc(CC(C)C)s2)cc1 | -1.46% |
| COc1ccc(Br)c2c1C(=O)CC2 | 22.5% |
| O=C(Nc1ccn(Cc2ccccc2)n1)c1n[nH]c([N+](=O)[O-])c1Cl | 73.8% (active) |
| CC(C)C[C@@H](COCc1ccc(Cl)cc1)N1CCN(C(=O)c2ccc(Cl)cc2Cl)CCC1=O | -5.63% |
| C#CCNC(=O)C[C@@H]1C[C@@]2(C(=O)OCC)CCCC=C2N(Cc2ccco2)C1=O | -4.62% |
| COc1cccc2c1C(=O)c1c(O)c3c(c(O)c1C2=O)CC(O)(C(C)=NNC(=O)c1ccc(Cl)c(Cl)c1)CC3OC1CC(N)C(O)C(C)O1 (stereo not drawn) | 100% (active) |
| C=CCc1ccccc1OCC(O)CN1CCN(CCO)CC1 (stereo not drawn) | -11.8% |
| COc1ccc2c(c1)C=CC1(O2)N(CCO)c2ccccc2C1(C)C (stereo not drawn) | 86.2% (active) |
| COc1ccc(NC(C(=O)Nc2cccc(C(C)=O)c2)c2ccccc2)cc1 (stereo not drawn) | -31.7% |
| COc1ccc(-c2cn[nH]c2-c2ccc(OC)cc2)cc1 | 80.3% (active) |
| Oc1cccc2ccc(/C=C/c3ccc(Br)s3)nc12 | 57.6% (active) |
| CCC(=O)N(Cc1cc2ccccc2[nH]c1=O)c1ccc(OC)cc1 | -8.72% |
| O=C(NNc1ccccc1Cl)C(O)(c1cccc(C(F)(F)F)c1)c1cccc(C(F)(F)F)c1 | 74.5% (active) |
| CCCCCn1nnnc1C1c2ccccc2C(=O)N1Cc1ccco1 (stereo not drawn) | 16.5% |
| Cc1cccc(NC(=O)/C=C/c2ccc3c(c2)OCO3)n1 | 23.5% |
| CC(C)(C)c1ccc(Cn2nnc3c(=O)[nH]c(C4CCCN(C(=O)c5ccco5)C4)nc32)cc1 (stereo not drawn) | 25.6% |
| CCOc1ncccc1C(=O)Nc1ccc2c(c1)OCCO2 | 68.7% (active) |
| CCC1(CC)NC(=O)N(CC(=O)OCC(=O)c2cc(C)c(C)cc2C)C1=O | -7.64% |
| CSc1ncccc1C(=O)Nc1ccc2c(c1)OCO2 | 1.24% |
| CCOC(=O)c1cc2cc(OC)ccc2n1C1CCN(C)CC1 | -7.56% |
| CCC(C)NCC(=O)Nc1ccc([N+](=O)[O-])cc1C(=O)Nc1ccccc1F (stereo not drawn) | 3.23% |

| SMILES | inhibition |
| --- | --- |
| COc1ccc(OC)c(NC(=O)C2CCCN2S(=O)(=O)c2ccc3c(c2)CC(C)N3C(C)=O)c1 (stereo not drawn) | -20.4% |
| O=C(Nn1cnc2ccccc2c1=O)c1ccc(F)cc1Cl | -23.3% |
| CCCCC[C@H](C)N1C[C@@H](COCc2ccccc2)Oc2cc(N3CCC[C@@H]3CO)ccc2S1(=O)=O | 9.1% |
| CC(=O)C1=CCC(c2ccccc2)N(S(=O)(=O)c2ccc(C)cc2)C1 (stereo not drawn) | 15.7% |
| CCCCOC(=O)c1ccc(NC(c2ccc(C)cc2)P(=O)(OC)OC)cc1 (stereo not drawn) | 4.7% |
| Cc1cc(C)nc(S/C=C/C(=O)c2ccccc2)n1 | 93.2% (active) |
| CCNC(=S)NNC(=O)c1ccc2ncccc2c1 | 1.76% |
| COCCNC(=O)c1ccccc1-c1nc(-c2ccccc2Cl)no1 | -18.8% |
| O=c1[nH]c(/C=C/c2cccc(Br)c2)nc2ccccc12 | -14.4% |
| C/C(=N/NC(=S)Nc1ccccc1)c1ccc2c(c1)OCO2 | -46.3% |
| CS(=O)(=O)Nc1cccc(-c2cn3ccccc3n2)c1 | -6.02% |
| COc1cccc(-n2c(SCC(=O)NC3CCS(=O)(=O)C3)nc3ccccc3c2=O)c1 (stereo not drawn) | 6.23% |
| O=C(OC12CC3CC(CC(C3)C1)C2)c1ccc(NCc2cc(O)ccc2O)cc1 | 106% (active) |
| CNC(=S)N/N=C/c1ccc(N2CCOCC2)s1 | 7.48% |
| Cn1cnc2c1c(=O)n(Cc1c(Cl)cccc1Cl)c(=O)n2C | -7.11% |
| COc1ccc(C(c2nnnn2C2CCCC2)N2CCN(C/C=C/c3ccccc3)CC2)cc1 (stereo not drawn) | -2.02% |
| CC(=O)Nc1cccc(C(=O)OCC(=O)NCc2cc(C)c(O)c(C)c2)c1 | -19.2% |
| Cc1nccn1-c1ccc(NC(=O)[C@H]2O[C@@H](n3ccc(=O)[nH]c3=O)[C@H](O)[C@@H]2O)cc1 | -4.03% |
| O=C(CNC(=O)c1cccnc1)N/N=C/c1cc(Br)c(O)c(Br)c1 | -15.2% |
| O=C(/C=C\c1cn(-c2ccccc2)nc1-c1cccs1)N1CCOCC1 | 98.4% (active) |
| Cc1noc(C)c1NC(=O)N(C)C[C@@H]1Oc2cc(Br)ccc2S(=O)(=O)N([C@@H](C)CO)C[C@H]1C | 18.1% |
| CC(C)(C)NC(=O)Cn1cnc([N+](=O)[O-])n1 | 18.3% |

| SMILES | inhibition |
| --- | --- |
| CC(=O)C1=C(C)NC2=C(C(=O)CC(C)(C)C2)C1C (stereo not drawn) | 16% |
| CC(C)(C)C1C/C(=C/c2ccco2)C(=O)/C(=C/c2ccco2)C1 (stereo not drawn) | 9.75% |
| O=S1(=O)C[C@@H](N2CCN(CCO)CC2)[C@H](COCc2ccccc2)N1 | 7.64% |
| Cc1ccc(NS(=O)(=O)c2cc3c(cc2Br)NC(=O)CO3)cc1C | 19.6% |
| COc1ccc(-c2cc(C(=O)NCCCN3CCCC3=O)c3ccccc3n2)cc1OC | -9.51% |
| COc1cccc(/C=C(/CC(=O)Nc2ccc(N3CCOCC3)cc2)c2nc3ccccc3s2)c1 | 62.8% (active) |
| COc1cc2c(C(=O)N3CCN(C)CC3)c(CSc3ccccc3)n(C)c2cc1Br | 0.16% |
| COc1ccc(C2NC(=S)NC3=C2CCc2ccccc23)cc1OC (stereo not drawn) | 9.33% |
| CC(OC(=O)c1ccc2ccccc2n1)C(=O)c1ccccc1 (stereo not drawn) | -11.2% |
| CCCc1nc(NCc2ccc3c(c2)OCO3)c2nnn(Cc3ccccc3Cl)c2n1 | -10.6% |
| N#Cc1ccc(C(=O)Nc2nc(-c3cccs3)c(C(=O)C(F)(F)F)s2)cc1 | 58.4% (active) |
| O=c1[nH][nH]c2c1[C@H](c1ccc(Cl)cc1)O[C@H](CCc1ccccc1)C2 | 9.82% |
| CC(=O)Nc1ccc(C(=O)CSc2nnc(Cc3ccccc3)o2)cc1 | -13.6% |
| COc1ccc(-c2csc(NC3OC(=O)c4ccccc43)n2)cc1 (stereo not drawn) | 66.2% (active) |
| CC1(C)Cc2ccccc2/C(=C/C(=O)c2ccccc2)N1 | -22.4% |
| c1cc(-c2ccc3[nH]ccc3c2)n2ccnc2c1 | -2.85% |
| COc1ccc(NC(=S)SC)cc1OC | 68.3% (active) |
| CCC(C)NC(=O)c1ccccc1NC(=O)c1ccccc1N(C)S(C)(=O)=O (stereo not drawn) | -11.3% |
| C=CCC[C@H](CCCCC)OC(=O)/C=C/[C@H](O)[C@@H](O)C[C@@H](O)CC=C | 2.69% |
| COc1ccc(S(=O)(=O)N2CCOCC2)cc1NC(=O)CC1CC2CCC1C2 (stereo not drawn) | 3.62% |
| CSc1ncnc2c1ncn2CCCNCC1CCCCC1 | -1.18% |
| COc1cc(NC(=O)COC(=O)CSc2ccc3ccccc3c2)c(C)cc1[N+](=O)[O-] | 2.69% |

| SMILES | inhibition |
| --- | --- |
| CC(C)CN(C(=O)c1cccc(S(=O)(=O)N2CCCCC2)c1)C1CCS(=O)(=O)C1 (stereo not drawn) | -4.27% |
| Cc1csc(SCC(=O)Nc2ccc(C)c(S(=O)(=O)N(C)C)c2)n1 | -4.8% |
| CCOc1cc2[nH]c(=S)n(CCN3CCCCC3C)c(=O)c2cc1OCC (stereo not drawn) | -2.73% |
| CCOC(=O)[C@]12CCCC=C1N(Cc1ccc(Cl)cc1Cl)C(=O)[C@H](CC(=O)N1CCCCC1)C2 | 7.58% |
| COc1cc(OC)c2c(-c3cccc(-c4cccc(N)c4)c3)cc(=O)oc2c1 | 54.3% (active) |
| O=C(NCCc1ccccn1)c1cc(C(=O)C2CCCCC2)c[nH]1 | 4.9% |
| Cc1ccc(-n2c(SCC(=O)N3c4ccccc4Sc4ccccc43)nnc2-c2ccncc2)cc1 | 20.4% |
| C/C(=N/NC(=O)c1ccncc1)c1ccc2c(c1)OCO2 | 11.5% |
| O=C1NC[C@H](CCCCN2CCN(CCc3ccccc3)C(=O)C2=O)N(CC2CCCCC2)C1=O | -2.45% |
| Cc1ccc(NC(=O)COC(=O)CN2CCSC2=O)cc1F | 1.95% |
| O=C(Nc1ccc(Cl)cc1)Nc1ccc(C(=O)N2CCOCC2)cc1 | 79% (active) |
| CCc1c(C)nc(SCC(=O)NC2CCCC2)[nH]c1=O | 15.7% |
| COc1ccccc1OCCNc1cc(N2CCOCC2)ccc1[N+](=O)[O-] | -47.4% |
| CCn1cc(CN2CCCC(CNS(=O)(=O)Cc3ccccc3)C2)cn1 (stereo not drawn) | 1.85% |
| CC(C)=CC(=O)Nc1nnc(-c2ccc(F)cc2)s1 | -55.7% |
| C=CCNc1nnc(SCC(=O)N2CCCCC2)c2ccccc12 | 16.3% |
| CC1(C)CC(=O)c2cnc3nc4ccccc4n3c2C1 | 6.24% |
| COc1ccc(C(C)(NC(C)=O)c2nc(-c3ccc(S(C)(=O)=O)cc3)cs2)cc1 (stereo not drawn) | -12.5% |
| CCOC(=O)[C@]12CCCC=C1N(Cc1cccc3ccccc13)C(=O)[C@H](CC(=O)NCC13CC4CC(CC(C4)C1)C3)C2 | 25.4% |
| COC(=O)c1ccc(NS(=O)(=O)c2cc3c4c(c2)C(C)C(=O)N4CCC3)cc1 (stereo not drawn) | 9.82% |
| Cc1ccnc(N2C(=O)c3ccccc3C2Nc2ccc3c(c2)OCCO3)c1 (stereo not drawn) | 61.2% (active) |
| CS(=O)(=O)N(C(=O)NC(=O)NC1CCS(=O)(=O)C1)C1CCCCC1 (stereo not drawn) | 13.7% |

— PubChem BioAssay AID1159606 (Sanford-Burnham Center for Chemical Genomics, 2016)
